Reference: the supplement of paper PMC12669032
Values without a mark were called inactive.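 Rule for the calls: active = AUC reduced over 20% with Padj below 0.05 in at least 2 of 3 replicates; inactive = otherwise.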

Tests used:
Experiment in all cases: growth AUC relative to DMSO control (median of replicates) (fraction); higher = more growth (less inhibition), active = hit call of the paper
Conditions in all cases: 20 µM; 24 h
[1] = test system: Akkermansia muciniphila
Outline: (§1)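 Area under the growth curve was normalised to the plate median of solvent-only wells, or to row and column medians on the industrial chemical plate. Growth curves came from anaerobic gut bacterial monocultures in mGAM at 37 °C, seeded at OD600 0.05 with 20 µM compound (1% DMSO), and read at OD600 hourly for 24 h with the minimum OD set to 0. The value is the median of three biological replicates grown on separate days.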

[2] = test system: Bacteroides caccae
Outline: as §1

[3] = test system: Bacteroides clarus
Outline: as §1

[4] = test system: Bacteroides dorei
Outline: as §1

[5] = test system: Bacteroides stercoris
Outline: as §1

[6] = test system: Bacteroides thetaiotaomicron
Outline: as §1

[7] = test system: Bacteroides uniformis
Outline: as §1

[8] = test system: Bifidobacterium longum subsp. longum
Outline: as §1

[9] = test system: Clostridium difficile
Outline: as §1

[10] = test system: Collinsella aerofaciens
Outline: as §1

[11] = test system: Coprococcus comes
Outline: as §1

[12] = test system: Escherichia coli ED1a
Outline: as §1

[13] = test system: Escherichia coli IAI1
Outline: as §1

[14] = test system: Eubacterium rectale
Outline: as §1

[15] = test system: Fusobacterium nucleatum subsp. animalis
Outline: as §1

[16] = test system: Lactobacillus gasseri
Outline: as §1

[17] = test system: Lactobacillus paracasei
Outline: as §1

[18] = test system: Odoribacter splanchnicus
Outline: as §1

[19] = test system: Parabacteroides distasonis
Outline: as §1

[20] = test system: Parabacteroides merdae
Outline: as §1

| Compound | growth AUC [1] | growth AUC [2] | growth AUC [3] | growth AUC [4] | growth AUC [5] | growth AUC [6] | growth AUC [7] | growth AUC [8] | growth AUC [9] | growth AUC [10] | growth AUC [11] | growth AUC [12] | growth AUC [13] | growth AUC [14] | growth AUC [15] | growth AUC [16] | growth AUC [17] | growth AUC [18] | growth AUC [19] | growth AUC [20] |
| --- | --- | --- | --- | --- | --- | --- | --- | --- | --- | --- | --- | --- | --- | --- | --- | --- | --- | --- | --- | --- |
| c1ccc2cc3ccccc3cc2c1 | 0.776 (active) | 0.972 | 1 | 1 | 1.01 | 0.987 | 0.999 | 0.81 | 0.997 | 0.961 | 0.927 | 0.987 | 0.967 | 1.27 | 1.01 | 0.914 | 0.923 | 0.999 | 0.758 | 0.958 |
| O=C1NCCN1 | 1.15 | 1.02 | 1.02 | 1.06 | 1.18 | 1.02 | 0.978 | 1.04 | 0.993 | 1.02 | 1.04 | 1.05 | 1.06 | 1.01 | 1.03 | 0.984 | 0.904 | 1.04 | 1.02 | 1.04 |
| C=CCc1ccc(OC)c(OC)c1 | 1.02 | 1.04 | 0.998 | 1.06 | 1.01 | 1.03 | 1.04 | 1.11 | 0.984 | 1.03 | 1.01 | 0.994 | 1.04 | 1 | 1.06 | 1.03 | 1 | 0.694 (active) | 1.3 | 1.04 |
| COc1cc(OC)c(Cl)cc1N | 0.954 | 0.994 | 0.995 | 1.02 | 1.09 | 1.01 | 1.01 | 0.912 | 1.01 | 1.03 | 1.03 | 1 | 1.01 | 1.03 | 1.14 | 0.969 | 1.04 | 1.04 | 1.02 | 1.04 |
| Cc1cc(C)cc(OCC(C)Nc2nc(N)nc(C(C)(C)F)n2)c1 (stereo not given) | 1.07 | 0.889 | 0.889 | 0.978 | 0.746 | 0.912 | 0.962 | 1.03 | 0.983 | 0.929 | 0.958 | 0.948 | 0.956 | 1.05 | 0.813 | 0.974 | 0.993 | 0.992 | 0.835 | 0.87 |
| Cc1cccc(C)c1N(C(=O)CCl)C1CCOC1=O (stereo not given) | 1.05 | 0.802 | 0.993 | 0.971 | 1.1 | 0.647 (active) | 0.894 | 1.04 | 0.966 | 0.959 | 0.889 | 0.963 | 1.01 | 1.09 | 1.02 | 0.953 | 1.01 | 0.408 | 0.99 | 0.981 |
| CC(C)NS(=O)(=O)NC(=O)c1cc(NC(N)=O)c(F)cc1Cl | 1.06 | 1 | 0.988 | 0.959 | 0.991 | 0.808 | 1.02 | 1.02 | 1.06 | 0.981 | 0.928 | 1.01 | 0.971 | 1.01 | 1 | 0.907 | 1.1 | 0.976 | 1.02 | 0.98 |
| CCOC(=O)C1=NOC(c2ccccc2)(c2ccccc2)C1 | 0.86 | 1.03 | 0.971 | 0.995 | 0.979 | 0.926 | 0.932 | 0.966 | 0.974 | 0.993 | 0.974 | 0.974 | 0.997 | 0.932 | 0.956 | 0.99 | 1.06 | 0.944 | 1.14 | 0.948 |
| COC(=O)C(C)Oc1cc(Cl)c(Cl)cc1Cl (stereo not given) | 0.978 | 0.982 | 1 | 1.04 | 1.22 | 0.982 | 0.978 | 1.03 | 1.03 | 0.982 | 1 | 0.985 | 1.05 | 0.975 | 1.03 | 1.12 | 0.883 | 0.927 | 0.994 | 0.974 |
| CCOCCc1ccc(OCCNc2ncnc(CC)c2Cl)c(C)c1C | 0.937 | 0.929 | 0.883 | 0.942 | 0.975 | 0.915 | 0.887 | 0.923 | 0.998 | 0.94 | 0.978 | 0.999 | 0.961 | 0.846 | 1.07 | 0.883 | 0.929 | 1.01 | 0.903 | 0.92 |
| CCCCC(CC)CN1C(=O)C2C(C1=O)[C@H]1C=C[C@@H]2C1 (mixture of isomers) | 1.11 | 1 | 1.03 | 0.974 | 1.06 | 0.985 | 0.972 | 1.05 | 1.03 | 1.12 | 1.03 | 1.01 | 1.03 | 0.93 | 1.01 | 1.06 | 1.04 | 1.03 | 0.79 (active) | 0.977 |
| c1ccc2c(c1)ccc1ccccc12 | 1.02 | 0.983 | 1.01 | 0.996 | 0.999 | 1.01 | 1 | 1.01 | 1 | 1.02 | 0.965 | 1.01 | 1.01 | 1.01 | 0.985 | 0.994 | 0.999 | 1.01 | 1.04 | 1.01 |
| CP(=O)(O)CCC(=O)O | 0.928 | 0.975 | 0.956 | 1.01 | 1.01 | 1.03 | 0.967 | 1.03 | 1.04 | 1 | 0.993 | 0.973 | 0.999 | 0.804 | 0.999 | 1.14 | 0.999 | 1.04 | 0.974 | 0.993 |
| NC(Cn1cncn1)C(=O)O (stereo not given) | 0.948 | 0.985 | 0.992 | 0.983 | 1.01 | 1 | 0.998 | 0.966 | 0.981 | 1.01 | 1.01 | 0.966 | 0.976 | 0.93 | 0.94 | 0.999 | 0.977 | 0.967 | 1.05 | 1.01 |
| O=C(Nc1ccc(Cl)cc1C(O)c1ccccc1)c1ccncc1 (stereo not given) | 1.04 | 0.985 | 0.946 | 1.01 | 0.878 | 0.97 | 0.987 | 1.01 | 0.982 | 0.994 | 1.04 | 0.997 | 0.958 | 1.12 | 1.08 | 0.966 | 0.943 | 0.971 | 0.983 | 0.979 |
| COc1cc(OC)nc(Sc2cccc3c2C(=O)OC3C)n1 (stereo not given) | 0.871 | 1.01 | 0.989 | 1.04 | 1.06 | 0.974 | 0.97 | 0.974 | 0.998 | 1.03 | 1 | 0.984 | 0.999 | 1.02 | 0.965 | 1.06 | 1 | 1.09 | 0.904 | 0.968 |
